# Data from the supplement of paper PMC12632987.
# T1: USP38, Q8NB14
# T1 chain: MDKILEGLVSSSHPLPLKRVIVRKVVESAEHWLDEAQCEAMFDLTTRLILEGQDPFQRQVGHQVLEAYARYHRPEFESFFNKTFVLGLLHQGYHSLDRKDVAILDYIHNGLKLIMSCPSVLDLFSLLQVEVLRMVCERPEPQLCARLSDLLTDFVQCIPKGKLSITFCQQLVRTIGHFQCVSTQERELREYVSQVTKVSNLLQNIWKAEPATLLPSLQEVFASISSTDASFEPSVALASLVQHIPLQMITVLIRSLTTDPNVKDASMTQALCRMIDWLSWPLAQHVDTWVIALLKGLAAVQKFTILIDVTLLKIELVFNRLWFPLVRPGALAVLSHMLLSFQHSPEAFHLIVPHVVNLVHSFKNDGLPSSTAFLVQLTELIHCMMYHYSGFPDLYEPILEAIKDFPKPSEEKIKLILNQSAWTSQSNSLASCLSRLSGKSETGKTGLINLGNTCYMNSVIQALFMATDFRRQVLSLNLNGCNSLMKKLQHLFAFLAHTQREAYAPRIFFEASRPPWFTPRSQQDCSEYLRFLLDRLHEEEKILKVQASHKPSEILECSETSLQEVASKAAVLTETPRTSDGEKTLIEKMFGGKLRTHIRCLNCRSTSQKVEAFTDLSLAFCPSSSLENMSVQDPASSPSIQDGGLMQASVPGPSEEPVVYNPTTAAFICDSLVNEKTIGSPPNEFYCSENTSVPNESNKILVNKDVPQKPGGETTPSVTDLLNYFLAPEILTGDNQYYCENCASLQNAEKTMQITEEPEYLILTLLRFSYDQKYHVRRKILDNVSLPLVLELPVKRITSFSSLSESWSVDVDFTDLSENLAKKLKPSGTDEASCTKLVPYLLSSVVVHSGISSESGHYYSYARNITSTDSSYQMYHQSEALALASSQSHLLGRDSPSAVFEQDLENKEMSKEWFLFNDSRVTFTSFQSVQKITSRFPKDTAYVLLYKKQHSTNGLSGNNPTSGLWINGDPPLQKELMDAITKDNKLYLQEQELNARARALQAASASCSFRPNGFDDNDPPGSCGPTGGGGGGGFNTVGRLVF
# Molecular target: T1, USP38, Q8NB14
# Assay: median log2 fold change of GCK-ALFA target abundance (FLAG IP / Myc IP barcode read proportion) (log2 ratio); each designed protein is fused to an ALFA-tag nanobody in HEK293 cells to bring the named protein to FLAG-tagged glucokinase (GCK); Myc marks an untargeted standard; higher = target protein stabilised (more abundant)
# Conditions: target protein: 3xFLAG-MCP-GCK-ALFA reporter; HEK293 landing pad (RPLP)
# In short: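 Sequencing of reverse-transcribed, amplified circular RNA barcodes from anti-FLAG and anti-Myc immunoprecipitates provided the readout for an ALFA-nanobody-fused binder library recombined into HEK293 landing-pad cells. Those cells were induced with 2 μg mL^−1 doxycycline, transfected with a plasmid expressing a FLAG-tagged target and a Myc-tagged standard, and lysed after 48 h. Target abundance is the per-binder median log2 ratio of FLAG to Myc barcode read proportions. Only barcodes at a proportion of ≥10^−7 in both replicates and binders with ≥3 barcodes per replicate were kept, with a 10^−6 pseudocount added before the two replicates were pooled.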
row,Binder,median log2 fold change
1,usp_38_diff_out_3_65_529 (protein) KVEEEIKKAKKYLEEARKIIEELKEKVKTDPTITEEEVNEMLDEAADLIVKAGEALRKARKLNPDEEQKKEIEKLEKELDELIDEYTEAGREAFLAVGER,0.0941
2,usp_38_diff_out_3_136_524 (protein) ATAAAKAQIKALEATAKALKEDSLKLVKELLEDPNVTPEDLESLKKIVLSSFDDLIAEVKAIKAAHPEVAAEADKAIKAIEEYKKEVEKAFNEAIAKKKA,-0.221
3,usp_38_diff_out_3_65_528 (protein) GVEELLARAEEALRRLEEVIREAEEALKRAEELSAEELDELIRRATRVALEAERIRRELRRAGDSPEIRAAIARLEEAIERLNEVIERLTEALTAKLIAE,0.193
4,usp_38_diff_out_3_124_518 (protein) SEAEELVAKAKELLEKLTKVLEEAEKALDKDLEKAEKLLKEADELLTELSAALLRLRDLAMADPSWRPALKEIEAKANEVIDKYTEVATKFFEKKAEAQE,-0.761
5,usp_38_diff_out_3_136_522 (protein) SVAAVKAEIERLKATADEMKKSTLRLIAELSKDPNVTPEDVESLKKVVLDSYQDLKDDVKALKAANPEVAAQADAALAAIDANAAEVKAAFDALLKEKKA,-0.0509
6,usp_38_diff_out_3_124_515 (protein) AEAEALLAELEELLERAEELIERAEEELDGDLERLRELLEELDEVLDELSAVFMRLHELAAEDPSHRPLLKEARKRSNEVITRATEVRLRALERLAEAAE,0.0853
7,usp_38_diff_out_3_124_517 (protein) SRADELAAEARATLAELNATLAELEAALDTDLERARELAARADELLARLSGLLLELRDLAREDPRYRPTLKELEAEANAAIDRYTELMTRLFEKEAEAAA,-0.553
8,usp_38_diff_out_3_136_526 (protein) SVAAVKAQIKALEATARALKEDMLKLVEELLKDPNVTPEDLESLKKIVLDSFDDIIKEVEELAKKYPEVKEEAEKAIKKIEEYRDEVKKAFDEAIKEKKA,0.0442
9,usp_38_diff_out_3_65_530 (protein) KVEEKLKEAEEHLEKAEELVEELRRLTEEDPTLTADEVVEMLDKIDDELVAAGKAIEEAKKLNPTPEQKKKIEELEKRLDELIDRRIEAAEEAFLRVGEA,0.137
10,usp_38_diff_out_3_124_514 (protein) SRAEALFAKLKELLAKAEELIKKAEEELDKNLEELKKLLEELDKVMDEASRVFMELHELAAEDPAHRPLLKEARAASNKVVTRYTEVVLKALERLAEAEE,-0.179
11,usp_38_diff_out_3_124_513 (protein) AEAEKLAKELDKALKELEKLIKEAEKELDKDPEKLKKLLEEADETLDRAAGLYMQLHELAAEDPSTRPLLKKAREKANKVIDRYTEVRTKALERLAELEE,-0.564
12,usp_38_diff_out_3_136_519 (protein) STEEVKEEIKRLEATAESMKESTLKLIEELSKDPNVTPEDVEELKKVVLSAFQDLKDDVKALKEAHPEVKEEADKAEAKIEAYKAEVEAAFDALIAEKKA,0.188
13,usp_38_diff_out_3_136_527 (protein) ATAAVRARIRALEETARELKRSSLRLVEELLKDPNVTPEDLEELRKIVLDSFRDLEEEVRRLAAAEPAVAEEARRAEEEIRRYREEVERAFEEAIAAKKA,-0.205
14,usp_38_diff_out_3_124_516 (protein) MKAEKLYEELKKLLKEIEKLIKEAKKELNKDLEELKKLLKELDKKLDELSKVFMELHELAAEDPRYRPLLKEARKESNKVITEATKVKLEALERLAEEEE,0.0275
15,usp_38_diff_out_3_136_525 (protein) SVAEAREQIKALEATAKALKESMLKLVEELLKDPNVTPEDLRELKEIVLDSFEDIKAEVEKIKKAHPEVKAEADAAIKKIEAYKKEVEAAFDAAIAAKEA,-0.268
16,usp_38_diff_out_3_136_523 (protein) MLEEVRERVRRLEETAVSLKESMLKLIEELKKDPNVTPEDVEELRKVVLDAFDSLKAEVKEIQERYPEVKEEAEKALETIEKKKKEVDKAFEELIKEKKA,-0.217
